Measurements reported in PubChem BioAssay AID588525 (Broad Institute, 2011).
Measured potencies and affinities stand elsewhere. Records with an inconclusive call do not appear. A number with no mark means an inactive call. The source made the active and inactive calls. The rule behind the calls is not given here.

target: DNA topoisomerase I (Yersinia pestis CO92) (UniProt A0A2S9PM60); experiment: Y. pestis Topo-I inhibitors, cleavage product readout, dose response, biochemical, Y. pestis CO92, cherry-pick (AID 588525); conditions: purified Y. pestis Topo-I, plate reader; series mostly up to 38 µM
Sequence (A0A2S9PM60 1-871): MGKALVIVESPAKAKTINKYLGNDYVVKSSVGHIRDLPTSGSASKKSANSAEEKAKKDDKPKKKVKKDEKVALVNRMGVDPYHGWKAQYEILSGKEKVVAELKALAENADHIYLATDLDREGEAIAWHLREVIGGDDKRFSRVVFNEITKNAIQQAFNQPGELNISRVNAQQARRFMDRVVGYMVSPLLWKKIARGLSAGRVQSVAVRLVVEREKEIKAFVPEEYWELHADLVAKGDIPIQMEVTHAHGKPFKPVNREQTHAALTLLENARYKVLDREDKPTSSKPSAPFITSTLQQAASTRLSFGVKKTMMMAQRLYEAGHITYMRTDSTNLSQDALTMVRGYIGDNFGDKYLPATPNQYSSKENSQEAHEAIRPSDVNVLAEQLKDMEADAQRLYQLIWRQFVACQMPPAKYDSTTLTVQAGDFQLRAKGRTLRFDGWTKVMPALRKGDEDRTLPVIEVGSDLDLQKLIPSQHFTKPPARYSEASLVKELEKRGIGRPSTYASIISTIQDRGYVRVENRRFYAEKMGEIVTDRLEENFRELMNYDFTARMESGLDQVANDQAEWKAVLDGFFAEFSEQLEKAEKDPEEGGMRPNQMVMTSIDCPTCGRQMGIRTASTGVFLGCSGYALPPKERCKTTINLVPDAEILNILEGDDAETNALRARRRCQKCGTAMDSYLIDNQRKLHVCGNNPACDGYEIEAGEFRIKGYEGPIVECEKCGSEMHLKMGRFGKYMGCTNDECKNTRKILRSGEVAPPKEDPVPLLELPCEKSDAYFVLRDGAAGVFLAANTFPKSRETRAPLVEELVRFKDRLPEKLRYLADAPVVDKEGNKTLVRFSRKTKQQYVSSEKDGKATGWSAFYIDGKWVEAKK

Row | Compound | outcome | activity (cleavage complex accumulation)
1 | CSc1ccccc1NC(=O)COC(=O)c1ccccc1Cc1ccccc1 | inactive | 
2 | CC1CCN(c2oc(Cc3cccc4ccccc34)nc2C#N)CC1 | inactive | 
3 | CCCCOC(=O)Nc1nnc(/C=C/c2ccc(OC)cc2)s1 | inactive | 
4 | O=C(NCCn1cc(SCc2ccccc2)c2ccccc21)c1ccccc1F |  | 26.2% [at 5 µM]
5 | COc1ccccc1C(=O)NCCC(=O)N1CC=C(c2ccccc2)CC1 | inactive | 
6 | C[C@H]1CCC(=O)N([C@H](CSc2ccccc2)Cc2ccccc2)CC1 | inactive | 
7 | CCCCn1c(C)cc(C)c(S(=O)(=O)c2ccccc2C)c1=O | inactive | 
8 | Cc1cc(NC(=O)C(C)SCC(=O)N(C)CC(=O)Nc2ccc(F)cc2)no1 (centres undefined) | inactive | 
9 | C#CCN(C[C@@H](CC(C)C)NC(=O)OC(C)(C)C)S(=O)(=O)c1ccc(Br)cc1F | inactive | 
10 | O=C(COC(=O)CCC1CCCC1)Nc1ccccc1Sc1ccccc1 | inactive | 
11 | CC(C)OC(=O)C(C)(C)Oc1ccc(C(=O)c2ccc(Cl)cc2)cc1 | inactive | 
12 | COC(=O)c1ccc(C2C(Oc3ccc(OC)cc3)C(=O)N2CCc2ccc(F)cc2)cc1 (centres undefined) | inactive | 
13 | Cc1ccc(CSc2nc3c(c(N(C)C)n2)CCCC3)cc1 | inactive | 
14 | CC(=O)c1ccccc1OCc1ccc(C(=O)c2ccccc2)cc1 | inactive | 
15 | CCCCN1CC(COCc2ccccc2)Oc2cccc(F)c2S1(=O)=O (centres undefined) | inactive | 
16 | CCCCCCCCN1[C@@H](CC(C)=O)c2cc(C(F)(F)F)ccc2S1(=O)=O | inactive | 
17 | Cc1ccc2c(Cl)c(C)c(N3CCCCC3)nc2n1 | inactive | 
18 | CCCCC(CC)COC(=O)c1ccccc1C(=O)OCC(CC)CCCC (centres undefined) | inactive | 
19 | Cc1ccccc1OCC(=O)Nc1ccccc1N1CCCCC1 | inactive | 
20 | O=C(OCc1ccccc1)N1CCC2CC1c1c(Cl)cccc12 (centres undefined) | inactive | 
21 | COc1ccc(C2CC(c3ccccc3)=NN2C(=O)COC(=O)c2cccc(S(=O)(=O)N3CCOCC3)c2)cc1 (centres undefined) | inactive | 
22 | O=C(Cc1ccccc1)CC(CC(=O)c1ccccc1)c1ccccc1 (centres undefined) | inactive | 
23 | O=C(NCC1(c2ccccc2)CCCC1)C1(c2ccccc2)CCCC1 | inactive | 
24 | O=C(COc1c(Cl)cccc1Cl)Nc1ccccc1N1CCCC1 | inactive | 
